Data taken from PubChem BioAssay (NCI).
About 83,000 compounds went through this panel and 20% of them were active in at least one assay; those are over-represented in the sample as a whole.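 48-hour exposure, single concentration, 96-well plates; percent growth endpoint where 0 means no net growth. Active: below 10.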 Values without a mark were called inactive. Activity calls are given as the source filed them.

How the values were obtained:
Test in all cases: NCI-60 one-dose screen, 48 h (100 = growth as untreated, 0 = no growth, -100 = all killed)
Conditions in all cases: 10 µM unless noted
[1] = system: HCT-15 colon
[2] = system: HT29 colon
[3] = system: SNB-75 CNS
[4] = system: SNB-19 CNS
[5] = system: U251 CNS
[6] = system: PC-3 prostate
[7] = system: SK-MEL-5 melanoma
[8] = system: UACC-62 melanoma
[9] = system: LOX IMVI melanoma
[10] = system: SK-MEL-28 melanoma

Row | SMILES | growth [1] | growth [2] | growth [3] | growth [4] | growth [5] | growth [6] | growth [7] | growth [8] | growth [9] | growth [10]
1 | Nc1ncnc2c1c(-c1cccc(OCc3ccccc3)c1)cn2C1CC(CN2CCC2)C1 (stereo not given) | 10.1% | -39.8% (active) | -28.7% (active) | 32.1% | -17.9% (active) | 27.4% | -96.7% (active) | -55.9% (active) | -75% (active) | -69.6% (active)
2 | C=CCn1c(=O)c2cnc(Nc3ccc(N4CCN(C)CC4)cc3)nc2n1-c1cccc(C(C)(C)O)n1 | 4.74% (active) | -12.4% (active) | 3.88% (active) | 26.9% | 16.7% | 28.4% | 18.2% | 42.6% | 5.87% (active) | 64.4%
3 | COc1ccc(-c2ccc3ncc4c(c3c2)n(-c2ccc(N3CCNCC3)c(C(F)(F)F)c2)c(=O)n4C)cn1 | -78.6% (active) | -78.2% (active) | -95.1% (active) | -74.2% (active) | -85.5% (active) | -84.1% (active) | -92.4% (active) | -74.7% (active) | -82% (active) | -76.6% (active)
4 | CS(=O)(=O)CCNCc1ccc(-c2ccc3ncnc(Nc4ccc(OCc5cccc(F)c5)c(Cl)c4)c3c2)o1 | -3.39% (active) | -59.1% (active) | -97.2% (active) | 3.57% (active) | -84.8% (active) | -20.6% (active) | -98.9% (active) | -52.4% (active) | -72.5% (active) | -95.7% (active)
5 | CC(=O)CC1CCCC1c1ccc2ccccc2c1 (stereo not given) | 103% | 95.8% | 93.8% | 104% | 94.4% | 91.9% | 101% | 99.6% | 97.8% | 103%
6 | CCN(CC)c1cc2oc3cc(N)cc(=N)c-3nc2cc1C | 37.8% | 86.7% | 11.6% | 69.7% | 19.4% | 39.2% | -2.64% (active) | 30.8% | -0.53% (active) | 34.3%
7 | COC(=O)CCCNc1c(-c2c(O)c(O)cc3c(O)c(-c4c(C)cc5c(-c6nc7ccccn7c6NCCCC(=O)OC)c(O)c(O)cc5c4O)c(C)cc23)nc2ccccn12 | 76.9% | 48.8% | 19.9% | 21.4% | 14% | 52.7% | 76.2% | 41.4% | 18% | 39.7%
8 | CC12O[C@H](C[C@@H](OC(=O)CCC(=O)O)[C@H]1O)n1c3ccccc3c3c4c(c5c6ccccc6n2c5c31)C(=O)NC4=O | 15% | 21.2% | -8.7% (active) | 43.2% | 50.6% | 48% | -19% (active) | -6.1% (active) | 15.9% | 33.8%
9 | COc1cc2c(cc1OCCCCN1CCN(CC(=O)Nc3ccc(Cl)cc3C(=O)c3ccccc3Cl)CC1)N=CC1CCCN1C2=O (stereo not given) | -65.6% (active) | -61.4% (active) | -84.7% (active) | -57.3% (active) | -88.4% (active) | -98.6% (active) | -92.6% (active) | -85.1% (active) | -84.4% (active) | -86% (active)
10 | Cc1ccc(NC(=O)Nc2ccc(Nc3ncnc4sc5c(c34)CCOC5)cc2)cc1Cl | 106% | 81.2% | 69.8% | 103% | 87.7% | 81.2% | 95% | 95.4% | 97.3% | 111%
11 | CCCS(=O)(=O)Nc1ccc(F)c(C(=O)c2c[nH]c3ncc(-c4ccc(Cl)cc4)cc23)c1F | 28.4% | 4.44% (active) | 8.13% (active) | 40.4% | 18.5% | 21.8% | 15.9% | -22.6% (active) | 16.5% | 1.65% (active)
12 | CC(C)(C)c1ccc(Cn2cc(CSc3nc4ccccc4s3)nn2)cc1 | 99.7% | 99.6% | 94% | 89.8% | 93.3% | 96.1% | 106% | 88.4% | 103% | 96.4%
13 | COc1cc(OC)c(/C=C/S(=O)(=O)Cc2ccc(OC)c(NCC(=O)O)c2)c(OC)c1 | 11.8% | 0.285% (active) | 18.2% | 29.4% | 11.4% | 21.9% | -12.1% (active) | 37.4% | 16% | 65.9%
14 | COc1ccc(-c2cc3c(oc2=O)-c2ccccc2OC3OC(C)=O)cc1 (stereo not given) | 86.2% | 81.1% | 100% | 98% | 89.4% | 89.2% | 98.2% | 81.8% | 98.2% | 118%
15 | C[C@]12O[C@H](C[C@]1(O)CO)n1c3ccccc3c3c4c(c5c6ccccc6n2c5c31)CNC4=O | -12.4% (active) | -22.5% (active) | -99.4% (active) | -20.6% (active) | -75.1% (active) | -31% (active) | -87% (active) | -49.9% (active) | -70.5% (active) | -85.9% (active)
16 | N#CC1(C#N)C(c2cccs2)NC(c2cccs2)C1(C#N)C#N (stereo not given) | 94.5% | 103% | 75.1% | 106% | 104% | 94.6% | 114% | 101% | 93.9% | 109%
17 | CN1CCN(CC(=O)Nc2ccc(-c3nc4ccccc4s3)cc2)CC1 | 52.9% | 39.6% | 73.1% | 89.7% | 67.5% | 83.6% | 73.7% | -35.8% (active) | -33.7% (active) | 33.8%
18 | COc1cc2c(cc1OCCCCCCN1CCN(c3ncnc4ccccc34)CC1)N=CC1CCCN1C2=O (stereo not given) | -2.53% (active) | 10.9% | -46.9% (active) | 17% | 0.0332% (active) | -23.1% (active) | -87.2% (active) | -95.8% (active) | -51.1% (active) | -4.17% (active)
19 | CCCCCCCC(=O)SCC/C=C/[C@@H]1CC(=O)NCc2nc(co2)C2=N[C@@](C)(CS2)C(=O)N[C@@H](C(C)C)C(=O)O1 | 0.603% (active) | 2.22% (active) | 26.1% | 9.15% (active) | -61.2% (active) | 9.75% (active) | -93.5% (active) | -68% (active) | -97.2% (active) | -37.2% (active)
20 | Cc1ccc(N=C2CSc3nnc(-c4csc5c4CCCC5)n3N2)cc1 | 22.9% | 7.38% (active) | 56.9% | 35.7% | 23% | 27.9% | 19% | 40.2% | 46.3% | 63.2%
21 | CCN1CCN(c2nc(C)cc(N(CCCNc3ccnc4cc(Cl)ccc34)Cc3ccc4c(c3)OCO4)n2)CC1 | -32.9% (active) | -26.2% (active) | -53.5% (active) | 24.8% | -73.7% (active) | 24.7% | -97.6% (active) | -52.9% (active) | -84.4% (active) | -64.1% (active)
